Drawing on PubChem BioAssay (NCI), this text covers growth for seven compounds.

What all share (assay): NCI-60 one-dose screen, 48 h (100 = growth as untreated, 0 = no growth, -100 = all killed)
What all share (settings): 10 µM unless noted

Test [1] relates to HCT-15 colon.
Test [2] concerns HT29 colon.
For test [3], the system named is SNB-75 CNS.
For test [4], the system named is SNB-19 CNS.
Test [5] deals with U251 CNS.
The subject of test [6] is PC-3 prostate.
For test [7], the system named is SK-MEL-5 melanoma.
For test [8], the system named is UACC-62 melanoma.
Test [9] relates to LOX IMVI melanoma.
For test [10], the system named is SK-MEL-28 melanoma.
For test [11], the system named is SK-MEL-2 melanoma.
Test [12] has as its system EKVX NSCLC.
Test [13] deals with SN12C renal.
The subject of test [14] is UO-31 renal.
For test [15], the system named is TK-10 renal.
The test system of test [16] is ACHN renal.
In test [17] the test system is CAKI-1 renal.
In test [18] the test system is A498 renal.
The test system of test [19] is CCRF-CEM leukemia.
Test [20] relates to MOLT-4 leukemia.

This is part of a sample that, as a whole, favours compounds with a hit. Of some 83,000 tested, about 20% had one in any assay.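 Percent growth is the endpoint: 0 to 100 indicates growth inhibition (40 means 60% inhibition), 0 means no net growth, and negative values indicate cell death.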 A number with no mark means an inactive call. The source made the active and inactive calls. How the source made its calls: active means growth percent below 10; inactive means the rest.

Take `CCCCCCCCCCC/C=C\C[C@H](O)C/C=C1/C(=O)C=C[C@@H]1C/C=C\CCCC(=O)OC`: the growth in test [1] was -43% (active); in test [2], -22.5% (active); in test [3], -4.49% (active); in test [4], 18.2%; in test [5], -69% (active); in test [6] it was -20% (active). Further, the growth in test [7] was -85.3% (active); in test [8], -39.9% (active); in [9], -92.4% (active); in test [10] it was -20.4% (active); in test [11], -24.4% (active); in test [12] it was 1.38% (active). Also, the growth in test [13] was -24.7% (active); in test [14] it was -63% (active); in test [15] it was 0.114% (active); in test [16], -20.1% (active); in test [17], 13.8%; in test [18], 99.7%. For the same compound, the values for the growth in test [19] and in test [20] were 12.2% and -0.235% (active), respectively.

`CC/C=C\C/C=C\C[C@H]1C/C=C2/C(=O)C=C[C@H]2C/C=C\CCC(=O)O1`: the growth in test [1] is -14.6% (active); in test [2], -16.5% (active); in test [3], 62%; in test [4], 40.6%; in test [5] it was 2.71% (active); in test [6] it was -18.9% (active). In addition, the growth in test [7] was -58.4% (active); in test [8], -43.6% (active); in [9], -68.4% (active); in test [10], -1.61% (active); in [11] it was 7.15% (active); in test [12] it was 18.3%. For the same compound, the growth in test [13] was -10.2% (active); in test [14] it was -51.7% (active); in [15], 2.67% (active); in test [16] it was -63.5% (active); in test [17] it was 34.1%; in test [18] it was 77.7%. Further, the growth is 3.86% (active) in test [19] and -3.06% (active) in [20].

On to `COc1cc(-c2csc(NC(=O)c3cc(C(F)(F)F)cc(C(F)(F)F)c3)n2)cc(OC)c1OC`, for which the growth is 15.6% in test [1]; 21.3% in [2]; 52.5% in [3]; 29.9% in test [4]; 21% in test [5]; 10.6% in test [6]. The growth was -30.1% (active) in [7]; 3.9% (active) in [8]; 26.5% in test [9]; 40.8% in test [10]; 21.5% in [11]; 9.17% (active) in test [12]. In addition, the growth in test [13] is 25.3%; in test [14], 21.3%; in test [15] it was 33%; in test [16], 36.1%; in test [17], 43.2%; in test [18], 11.1%. Also, the growth in test [19] was 29.3%; in test [20] it was 20.5%.

Take `Cc1cc2c(C(C)C)c(O)c(O)c(C=NCCCCCCC(=O)O)c2c(O)c1-c1c(C)cc2c(C(C)C)c(O)c(O)c(C=NCCCCCCC(=O)O)c2c1O`: the growth in test [1] is 16.1%; in test [2] it was 19%; in test [3], 50.1%; in [4], 21.8%; in test [5] it was 14.3%; in [6], 18.4%. In addition, the growth in test [7] was 30.2%; in test [8], 28.7%; in test [9] it was 4.47% (active); in test [10] it was 40.2%; in test [11], 28.5%; in test [12], 27.7%. Moreover, the growth was 35.7% in test [13]; 28.8% in test [14]; 17.3% in test [15]; 42.1% in [16]; 63.3% in test [17]; 36.6% in [18]. In addition, the growth in [19] is 18.1%; in test [20], 18.5%.

With `Cc1nc2scc(-c3ccccc3)n2c(=O)c1CCO`, the growth in test [1] was 96.1%; in test [2] it was 103%; in [3] it was 71.6%; in [4], 98.3%; in [5], 103%; in test [6], 87.7%. Further, the growth in test [7] was 100%; in test [8], 97.6%; in test [9] it was 92.3%; in [10], 113%; in test [11], 124%; in test [12] it was 92.3%. Moreover, the growth is 98.8% in [13]; 72.5% in test [14]; 99.9% in test [15]; 98.9% in [16]; 80.5% in test [17]; 86.8% in test [18]. Moreover, the growth in test [19] is 103%; in test [20], 106%.

With `CCCn1c(=S)sc2c(Cl)nc(C)nc21`, the growth in test [1] was 12.7%; in [2], 84%; in test [3], 8.62% (active); in test [4], 93.5%; in test [5], 79%; in [6], 100%. Further, the growth was 108% in test [7]; 54.7% in [8]; -78.5% (active) in [9]; 102% in test [10]; 1.85% (active) in test [11]; 106% in test [12]. Further, the growth in test [13] is 113%; in test [14], 103%; in [15] it was 137%; in [16], 83.1%; in [17], 63.8%; in [18], 98.5%. For the same compound, the results for the growth in test [19] and in test [20] were 72% and 116%, respectively.

For `CS(=O)(=O)N(c1cc(-c2ccc3ncnc(Nc4cccc(Cl)c4)c3c2)cnc1Cl)S(C)(=O)=O`, the growth is 10.4% in test [1]; 11.7% in test [2]; -3.18% (active) in test [3]; 24.3% in test [4]; 20.8% in test [5]; 10.7% in test [6]. In addition, the growth was -60.7% (active) in [7]; -6.31% (active) in test [8]; 2.19% (active) in [9]; -6.78% (active) in test [10]; -20% (active) in [11]; -3.18% (active) in [12]. Also, the growth in test [13] was 21.6%; in [14], 2.2% (active); in test [15], 2.1% (active); in [16], 11.7%; in [17], 6.68% (active); in [18] it was -28% (active). The results for the growth in [19] and in test [20] were 20.2% and -10.5% (active), respectively.
